Compounds with a hit are over-represented: about 2% of the library has one in this group of screens.
Granule exo inh: lytic granule exocytosis inhibition; inhibition, % at 10 µM; TALL-104 LAMP-1 surface exposure, flow cytometry; cells stimulated with thapsigargin and PMA; 360,000 compounds, 0.66% hits;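 active = inhibition above about 55%, limit read from the data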
VLA-4 inh: inhibition in a human VLA-4 binding assay; P13612; VLA-4 expressing cells, ligand binding flow cytometry; inhibition, % (about 7 µM as worked out from the volumes in the protocol); 330,000 compounds, 0.2% hits; in the data active = inhibition above about 50%
Rev-erbA mod: modulators of human Rev-erb alpha DNA binding | P20393 | Rev-erbα–FITC-DNA binding, fluorescence polarization, 90 min | activity, % at 10 µM | 370,000 compounds, 0.79% hits | AID 1259318;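 active = activity above about 14%, limit read from the data; passing the limit was not always enough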
Target sequence (P20393 whole entry, looked up): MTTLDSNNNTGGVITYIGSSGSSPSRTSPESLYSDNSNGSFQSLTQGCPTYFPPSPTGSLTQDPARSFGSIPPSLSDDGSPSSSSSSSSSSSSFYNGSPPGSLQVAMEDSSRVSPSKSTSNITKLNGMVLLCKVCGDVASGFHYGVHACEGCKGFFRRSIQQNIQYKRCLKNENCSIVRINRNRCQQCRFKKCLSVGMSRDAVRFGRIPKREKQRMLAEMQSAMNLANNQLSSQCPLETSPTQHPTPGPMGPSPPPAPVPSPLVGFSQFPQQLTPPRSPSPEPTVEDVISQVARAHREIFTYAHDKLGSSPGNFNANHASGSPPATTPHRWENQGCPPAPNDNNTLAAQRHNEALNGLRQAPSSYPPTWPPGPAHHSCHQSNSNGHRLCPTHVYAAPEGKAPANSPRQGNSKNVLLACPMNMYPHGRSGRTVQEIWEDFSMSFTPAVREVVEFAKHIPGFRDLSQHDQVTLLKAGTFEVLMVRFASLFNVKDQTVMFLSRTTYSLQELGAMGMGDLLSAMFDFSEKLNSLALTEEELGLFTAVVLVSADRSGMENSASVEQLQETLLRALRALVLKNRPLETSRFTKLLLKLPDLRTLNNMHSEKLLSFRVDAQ
PG9 Ab binder: binds the HIV-1 gp120 antibody PG9 | TR-FRET gp120-PG9 antibody binding | inhibition, % at 6.7 µM | 360,000 compounds, 0.43% hits; in the data active = inhibition above about 8.5%
ABCB6 inh MLPCN: human ABCB6 transporter inhibition | Q9NP58 | K562-ABCB6 porphyrin accumulation, flow cytometry, 1 h; active compounds read low | fluorescence ratio to DMSO, % at 10 µM | 360,000 compounds, 0.19% hits;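 active = fluorescence ratio to DMSO below 75%, the collection mean minus 3 SD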;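 also: signal is porphyrin accumulated inside mitochondria; lower ratio means ABCB6 inhibition with less porphyrin fluorescence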
VLA-4 allo CP: human VLA-4 allosteric modulation in cherry picked compounds | shares compounds with VLA-4 inh | U937 cells, HUTS-21 LIBS mAb binding, flow cytometry; LDV ligand present at threefold Kd | inhibition, % at 6.7 µM | 1,300 compounds, 2% hits; in the data active = inhibition above about 40%
Hits are given with their value; – = inactive; · = not tested or not shown; ! = repeats disagree.

SMILES	Granule exo inh	VLA-4 inh	Rev-erbA mod	PG9 Ab binder	ABCB6 inh MLPCN	VLA-4 allo CP
Cc1cc(OC[C@@H](O)CN2CCC(C(O)(c3ccccc3)c3ccccc3)CC2)ccc1Br	·	·	–	·	·	·
C/C(=N\NC(=O)CSCc1cccc(Br)c1)c1ccc([N+](=O)[O-])cc1	–	51	–	–	–	–
O=C(Cc1ccc(Cl)cc1)NC(=S)Nc1ccccc1N1CCOCC1	–	–	–	–	–	·
CCn1c(SCC(=O)Nc2nc(C)cs2)nnc1C(NC(=O)c1ccccc1Cl)C(C)C (stereo not drawn)	–	–	–	–	–	–
CCN(CC)c1ccc(CNc2ccc3c(c2)ncn3C(C)(C)C)cc1	–	54	–	–	–	–
CC(C)N(C(N)=NC(=O)OCc1ccccc1)C(C)C	·	·	–	·	·	·
COc1cccc(OC)c1C(=O)Nc1c(C)n(C)n(-c2ccccc2)c1=O	–	–	–	–	–	–
COc1ccc(NC(=O)c2sc3nc(N4CCOCC4)c4c(c3c2N)CC(C)(C)OC4)cc1	–	–	–	–	–	·
NC(=O)c1ccccc1NS(=O)(=O)c1ccc(F)cc1	–	–	–	–	–	–
O=C(NCCC1=CCCCC1)C1CCN(c2nnc(-n3cccc3)s2)CC1	–	56	–	–	–	–
O=C(OCC#CCSc1nnc(-c2cccc3ccccc23)o1)c1ccc(OC(F)F)cc1	·	·	–	·	·	·
Cc1nc2ccccn2c1C(O)(c1ccccc1)c1ccccc1	·	·	–	·	·	·
COc1ccccc1-c1sc2ccccc2c1-c1ccc(OCCN2CCCCC2)cc1	–	·	·	·	–	–
Cc1c(NC(=O)c2ccc(Cl)c(S(=O)(=O)N3CCOCC3)c2)c(=O)n(-c2ccccc2)n1C	–	–	–	–	–	–
COc1cccc(C(=O)Nc2ccc(C(=O)NCC3COc4ccccc4O3)cc2)c1 (stereo not drawn)	·	·	–	·	·	·
CN1C(=O)c2cc(NC(=O)Nc3ccccc3)ccc2OC[C@H]2O[C@@H](CC(=O)NCC(F)(F)F)CC[C@@H]21	·	·	–	·	·	·
CC(OC(=O)C(C)N1C(=O)C2C3C=CC(C4CC34)C2C1=O)C(=O)c1ccccc1 (stereo not drawn)	–	58	–	–	–	–
CSc1ccc(CN(C)C(=O)C23CC4CC(CC(Cl)(C4)C2)C3)cc1	–	64	–	–	–	–
Cc1c(NC(=O)C2CC=CCC2C(=O)O)c(=O)n(-c2ccccc2)n1C (stereo not drawn)	–	–	–	–	–	–
Cc1cc(Nc2ccccc2)nc2cc(O)ccc12	–	56	–	–	–	–
Cc1cc(C)n(/C(=C\N(C)C)C(=O)c2cccc([N+](=O)[O-])c2)n1	–	–	–	–	–	–
Cc1ccc(C(=O)CC2(O)C(=O)Nc3ccccc32)s1 (stereo not drawn)	–	58	–	–	–	–
Cc1c(NC(=O)c2ccccc2N(C)S(=O)(=O)c2ccccc2)c(=O)n(-c2ccccc2)n1C	–	–	–	–	–	–
Cc1ccc(O)c([C@H](CCN(C(C)C)C(C)C)c2ccccc2)c1	–	53!	–	–	–	–
COC(=O)N1Cc2ccnnc2CC1c1ccccc1-c1ccccc1 (stereo not drawn)	·	·	–	–	·	·
SMILES	Granule exo inh	VLA-4 inh	Rev-erbA mod	PG9 Ab binder	ABCB6 inh MLPCN	VLA-4 allo CP
Cc1ccc(Nc2nc(C(=O)N3CCC(C(=O)NCCN4CCOCC4)CC3)cs2)cc1	–	–	–	–	–	·
COc1ccc2c(-c3ccc(OCCN4CCCCC4)cc3)c(-c3ccccc3OC)sc2c1	66	·	·	·	–	–
CCOc1ccc(-c2nn3c(-c4ccccc4)nnc3s2)cc1	–	–	–	–	–	·
Cc1cc(/C=C(/C#N)C(=O)Nc2ccccc2)c(C)n1-c1cccnc1	–	94	–	–	–	–
COc1ccc(S(=O)(=O)N2CCCC(C(=O)NCc3cccnc3)C2)cc1OC (stereo not drawn)	–	51	–	–	–	–
Cc1cc(C)nc(-n2ncc3c2CC(C)CC3=O)n1 (stereo not drawn)	–	–	–	–	–	–
COc1nc(C)ccc1-c1noc(-c2cccs2)n1	–	–	–	–	–	·
CCC(=O)Nc1ccc2c(c1)ncn2-c1ccccc1	–	53	–	–	–	–
O=C(O)C1(O)C[C@H](O)C(O)[C@@H](O)C1 (stereo partly drawn)	–	50	–	–	–	–
CCOC(=O)[C@@]12CN(C(=O)OC(C)(C)C)CC=C1N(Cc1ccc(OC)cc1)C(=O)[C@H]2CC(=O)N1CCN(C(=O)C2CC2)CC1	·	·	–	·	·	·
Cc1cc(Br)ccc1OCCCN1CCC(C(O)(c2ccccc2)c2ccccc2)CC1	·	·	–	·	·	·
COC(=O)C1CN(CC(C)C)CCS(=O)(=O)N1Cc1cccc(Cl)c1 (stereo not drawn)	·	·	–	·	·	·
CCCCSc1nc2c(c(C(F)(F)F)c1C#N)CCC2	–	64	–	–	–	–
COC(=O)[C@@]12CCCCC3=C1N(CCC3)C(=O)[C@H]2CC(=O)N1CCOCC1	·	·	–	·	·	·
COc1ccc(OCC(=O)Nc2ccccc2C(=O)NC(C)C)cc1	–	–	–	–	–	–
C[C@H]1[C@@H](NC(=O)C2CCC2)CC[C@@]23CCCN2C(=O)CCC[C@@H]13	·	·	–	·	·	·
CCC(C)NC(=O)c1ccccc1NC(=O)COc1ccc(OC)cc1 (stereo not drawn)	–	·	–	–	–	–
CSc1ccc(/C=C2\C(=N)N3N=C(CC(=O)N4CCOCC4)SC3=NC2=O)cc1	–	–	–	–	–	·
FC(F)(F)c1cccnc1N1CCN(c2ncnc3nc[nH]c23)CC1	–	50	–	–	–	–
Nn1nnc2ccccc21	–	56	–	–	–	–
COc1ccc(S(=O)(=O)CC(=O)c2cc(C)c(O)c(C)c2)cc1	–	50	–	–	–	–
O=C(NCCCn1ccnc1)c1ccc(-c2ccccc2)cc1	–	–	–	–	–	–
N#Cc1nc(-c2ccccc2F)oc1N1CCN(C(=O)c2ccco2)CC1	–	–	–	–	–	·
Cn1c(SC2CCCC2)nnc1-c1ccco1	·	·	–	·	·	·
CC(OC(=O)c1ccc(O)cc1)C(=O)Nc1cc(C(F)(F)F)ccc1Cl (stereo not drawn)	–	–	–	–	–	–
SMILES	Granule exo inh	VLA-4 inh	Rev-erbA mod	PG9 Ab binder	ABCB6 inh MLPCN	VLA-4 allo CP
COc1ccc(-c2noc(CCC(=O)NCCCN3CCN(c4ccc(F)cc4)CC3)n2)cc1	–	57	–	–	–	–
Cc1ccc(-c2cc(C(=O)Nc3c(C)n(C)n(-c4ccccc4)c3=O)[nH]n2)c(O)c1	–	–	–	–	–	–
CCCCNC(=O)C[C@@H]1C(=O)N(CCc2ccc(Cl)cc2)C2=CCCCC[C@]21C(=O)OC	·	·	–	·	·	·
CCCC(=O)OC(C(=O)Nc1cc(C(F)(F)F)ccc1Cl)c1ccccc1 (stereo not drawn)	–	–	–	–	–	·
OC(CNCCc1ccccc1)COc1ccc(OCC(O)CNCCc2ccccc2)cc1 (stereo not drawn)	–	–	–	–	–	·
CC(C)C[C@@H]1COc2cc(Br)ccc2S(=O)(=O)N1Cc1cn(CC2CCCCC2)nn1	·	·	–	·	·	·
CCC(C)c1ccc(-c2cc(C(=O)OCC(=O)Nc3cc(C)on3)c3ccccc3n2)cc1 (stereo not drawn)	–	–	–	–	–	·
COC(=O)[C@]12C[C@H](CC(=O)N3CCN(C(=O)c4ccco4)CC3)C(=O)N(Cc3ccco3)C1=C[C@H](COCc1ccccc1)O[C@@H]2C	·	·	–	·	·	·
